# Values joined by “and” are separate entries in the source; they are usually repeats but may differ in a detail not shown here. Equal entries are not always repeated. Results filed as inconclusive are left out. Active and inactive are the calls of the source. Rule for the calls, unless noted: active = hit-call score of the fitted dose curve at least 0.9, where 1 is the maximum; inactive = score below 0.9.
# How the values were obtained:
# [1] = CCTE_Shafer_MEA_acute_firing_rate_mean: CCTE's Neural Acute Assay for Mean Firing Rate, Shafer Lab (AID 2284009);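 note: analyzed for loss of signal so actives lower firing rate relative to DMSO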
# Outline: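 Percent change in well-mean firing rate was derived from extracellular spikes detected at 8x rms noise (300-5000 Hz band-pass) before and after a 40-min compound exposure. Cultures were primary rat cortical neurons, tested at 0.03-40 uM.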
# [2] = CCTE_Harrill_HTTr_Viability_MCF7: CCTE's 6-hour Cell Viability Assessment for the High-Throughput Transcriptomics (HTTr) Platform, in MCF-7 cells cultured in DMEM + 10% fetal bovine serum, Harrill Lab (AID 2284010)
# Outline: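 Membrane integrity was scored by high-content imaging of propidium iodide dye exclusion after a 6 h exposure across an eight-point dilution series. Data were fitted bidirectionally relative to DMSO as negative control and baseline.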
# [3] = molecular target: Nucleoli Translocation, AR (gene 367) (UniProt P10275); experiment: UPITT_HCI_U2OS_AR_TIF2_Nucleoli_Antagonist: University of Pittsburgh U2OS Androgen Receptor-Transcriptional Intermediary Factor 2 (AR-TIF2) Antagonism High Content Imaging Assay for Nucleoli Translocation (AID 2283997; active = hit-call score of the fitted dose curve at least 0.9, where 1 is the maximum)
# Nucleoli Translocation, AR (gene 367), sequence (P10275 whole entry, looked up): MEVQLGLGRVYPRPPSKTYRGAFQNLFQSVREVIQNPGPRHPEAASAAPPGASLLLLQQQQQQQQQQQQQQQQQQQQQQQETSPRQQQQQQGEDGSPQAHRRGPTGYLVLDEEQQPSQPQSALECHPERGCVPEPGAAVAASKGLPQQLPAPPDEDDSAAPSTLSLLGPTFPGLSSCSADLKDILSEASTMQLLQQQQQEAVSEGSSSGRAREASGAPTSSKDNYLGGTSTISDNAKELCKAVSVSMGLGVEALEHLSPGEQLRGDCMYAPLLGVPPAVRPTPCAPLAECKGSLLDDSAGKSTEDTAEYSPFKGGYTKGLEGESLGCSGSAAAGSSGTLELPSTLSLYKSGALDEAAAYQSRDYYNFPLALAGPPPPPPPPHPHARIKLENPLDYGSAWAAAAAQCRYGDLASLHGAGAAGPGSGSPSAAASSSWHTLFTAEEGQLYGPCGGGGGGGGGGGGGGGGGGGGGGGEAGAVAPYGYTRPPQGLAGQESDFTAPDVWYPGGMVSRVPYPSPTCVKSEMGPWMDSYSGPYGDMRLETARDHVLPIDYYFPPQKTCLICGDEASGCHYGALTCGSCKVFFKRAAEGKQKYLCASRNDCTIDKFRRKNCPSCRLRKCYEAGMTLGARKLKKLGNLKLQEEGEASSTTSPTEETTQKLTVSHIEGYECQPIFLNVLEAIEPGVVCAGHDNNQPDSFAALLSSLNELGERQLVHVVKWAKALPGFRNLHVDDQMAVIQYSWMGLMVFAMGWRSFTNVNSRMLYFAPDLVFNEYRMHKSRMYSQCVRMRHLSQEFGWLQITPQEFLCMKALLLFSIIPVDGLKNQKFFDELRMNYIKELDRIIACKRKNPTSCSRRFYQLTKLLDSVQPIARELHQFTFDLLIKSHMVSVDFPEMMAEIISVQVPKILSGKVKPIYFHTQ
# Outline: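 Measured quantity was AR-RFP fluorescence localized to nucleoli in engineered U2OS cells also bearing TIF2-GFP, acquired on automated high-content imagers. Primary testing used 20 uM compound; actives were confirmed in triplicate wells.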
# [4] = molecular target: Nucleoli Translocation, AR (gene 367) (UniProt P10275); experiment: UPITT_HCI_U2OS_AR_TIF2_Nucleoli_Agonist: University of Pittsburgh U2OS Androgen Receptor-Transcriptional Intermediary Factor 2 (AR-TIF2) Agonism High Content Imaging Assay for Nucleoli Translocation (AID 2283998; active = hit-call score of the fitted dose curve at least 0.9, where 1 is the maximum)
# Outline: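 Readout is red (AR-RFP) fluorescence localized to nucleoli, measured by high-content imaging and analysed for increase relative to DMSO. Compound series spanned 0.195 to 50 uM final in 0.5% DMSO.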
# [5] = molecular target: Ratio of Nucleoli Translocation and Cytoplasm, AR (gene 367) (UniProt P10275); experiment: UPITT_HCI_U2OS_AR_TIF2_Nucleoli_Cytoplasm_Ratio_Antagonist: University of Pittsburgh U2OS Androgen Receptor-Transcriptional Intermediary Factor 2 (AR-TIF2) Antagonism High Content Imaging Assay for Ratio of Nucleoli Translocation and Cytoplasm (AID 2283999; active = hit-call score of the fitted dose curve at least 0.9, where 1 is the maximum;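 note: antagonists lower the DHT-driven ratio of nucleolar to cytoplasmic red signal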)
# Ratio of Nucleoli Translocation and Cytoplasm, AR (gene 367), sequence (P10275 whole entry, looked up): as above
# Outline: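 U2OS cells expressing RFP-tagged human AR and GFP-tagged TIF2; compounds tested at 20 uM final (0.2% DMSO) in primary screen, 0.195–50 uM (0.5% DMSO) for concentration response. Readout: nucleolar-to-cytoplasmic red fluorescence ratio by high-content imaging, fitted relative to DHT.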
# [6] = molecular target: Ratio of Nucleoli Translocation and Cytoplasm, AR (gene 367) (UniProt P10275); experiment: UPITT_HCI_U2OS_AR_TIF2_Nucleoli_Cytoplasm_Ratio_Agonist: University of Pittsburgh U2OS Androgen Receptor-Transcriptional Intermediary Factor 2 (AR-TIF2) Agonism High Content Imaging Assay for Ratio of Nucleoli Translocation and Cytoplasm (AID 2284000; active = hit-call score of the fitted dose curve at least 0.9, where 1 is the maximum;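 note: hits raise the red nucleolar to cytoplasm ratio above vehicle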)
# Outline: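 Read-out first: nucleolar-to-cytoplasm ratio of red (AR-RFP) signal, quantified by high-content imaging in U2OS cells co-expressing TIF2-GFP. Activity is scored as signal increase over DMSO. Single-point screening used 20 uM final (0.2% DMSO).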
# [7] = CCTE_Simmons_MITO_basal_resp_rate: CCTE's HepG2 Seahorse XF Respirometric Screening Assay at Basal Respiratory State, Simmons Lab (AID 2284001); details: actives raise or lower the signal
# Outline: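 HepG2 respirometry; 7-pt titration 125 nM–100 uM final; kinetic OCR at 6 min intervals for 72 min; n=3 biological, technical singles; DMSO baseline, gain or loss fit; fenpyroximate (decrease) and 2,4-DNP (increase) controls.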
# [8] = CCTE_Simmons_MITO_max_resp_rate: CCTE's HepG2 Seahorse XF Respirometric Screening Assay at Maximal Respiratory State [uncoupled], Simmons Lab (AID 2284002); details: actives raise or lower the signal
# Outline: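 Read-out is oxygen consumption rate at maximal respiration, taken after FCCP uncoupling of compound-treated HepG2 cells. Seven final concentrations from 125 nM to 100 uM were tested, each in three biological replicates.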
# [9] = CCTE_Simmons_MITO_inhib_resp_rate: CCTE's HepG2 Seahorse XF Respirometric Screening Assay at Inhibited Respiratory State [full ETC block], Simmons Lab (AID 2284006); details: actives raise or lower the signal
# Outline: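 HepG2 cells on Seahorse XF96; oxygen consumption measured after test compound, then FCCP, then rotenone/antimycin A injections over 72 min. Test chemicals at 7 concentrations, 125 nM–100 uM final. OCR fitted bidirectionally versus DMSO.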
# [10] = CCTE_Simmons_MITO_viability: CellTiter-Glo Viability Assessment for CCTE's HepG2 Seahorse XF Respirometric Screening Assay [post-hoc], Simmons Lab (AID 2284007; active = hit-call score of the fitted dose curve at least 0.9, where 1 is the maximum;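 for AC50: cells exposed to chemical for 90 min before the ATP read; actives lower ATP signal relative to DMSO baseline meaning reduced viability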)
# Procedure: CCTE_Simmons_MITO is cell-based, respirometric assay using HepG2 cells and a Seahorse XF Analyzer to measure oxygen consumption rates over four temporal phases spanning a total of 72 minutes: pre-injection (pre-treatment), basal (following test compound injection), maximal (following FCCP uncoupler injection), and inhibited (following rotenone/antimycin A injection)CCTE_Simmons_MITO_viability is one of 4 assay components measured from the CCTE_Simmons_MITO assay. It is designed to make measurements of ATP content, a form of viability reporter, as detected with bioluminescence signals by Luciferase-coupled ATP quantitation technology. Data from the assay component CCTE_Simmons_MITO_viability was analyzed at the endpoint, CCTE_Simmons_MITO_viability, in the positive analysis fitting direction relative to DMSO as the negative control and baseline of activity. Using a type of viability reporter, measures of ATP content for loss-of-signal activity can be used to understand the viability. To generalize the intended target to other relatable targets, this assay endpoint is annotated to the cell cycle intended target family, where the subfamily is cytotoxicity.
# Test chemicals were administered as a titrated series of 7 concentrations from 125 nM up to 100 uM [final] for 90 minutes prior to single endpoint detection. Three biological replicates of technical singles were run for every chemical concentration tested. Dimethylsulfoxide [DMSO] was used as the vehicle control. Dichlone [DCNQ] was used as the positive control and was administered as a titrated series of 8 concentrations from 10 nM up to 100 uM [final].
structure (smiles),measurement,setting,value
ClC1=C(Cl)[C@]2(Cl)[C@H]3[C@H]([C@@H]4C=C[C@H]3C4)[C@@]1(Cl)C2(Cl)Cl,outcome,[1],inactive
same,outcome,[2],inactive
O=C(Nc1ccccc1)c1ccccc1I,outcome,[3],inactive
same,outcome,[4],inactive
same,outcome,[5],inactive
same,outcome,[6],inactive
same,outcome,[2],inactive
Nc1ccc([N+](=O)[O-])cc1,outcome,[3],inactive
same,outcome,[6],inactive
same,outcome,[2],inactive
CCCCC(CC)COC(=O)c1ccc(C(=O)OCC(CC)CCCC)c(C(=O)OCC(CC)CCCC)c1 (stereo not drawn),outcome,[3],inactive
same,outcome,[5],inactive
same,outcome,[6],inactive
C[N+](C)(C)CC1CO1 (stereo not drawn),outcome,[4],inactive
same,outcome,[5],inactive
same,outcome,[6],inactive
same,outcome,[1],inactive
same,outcome,[2],inactive
O=C(Oc1ccc(Br)cc1)N1CCN2CCC1CC2,outcome,[1],inactive
same,outcome,[2],inactive
O=P(OCCCl)(OCCCl)OCCCl,outcome,[1],inactive
same,outcome,[2],inactive
CCNS(=O)(=O)C(F)(F)C(F)(F)C(F)(F)C(F)(F)C(F)(F)C(F)(F)C(F)(F)C(F)(F)F,outcome,[3],inactive
same,outcome,[6],inactive
same,outcome,[2],inactive
COC(=O)Nc1nc2ccccc2[nH]1,outcome,[4],inactive
same,outcome,[1],inactive
same,outcome,[2],inactive
CCN(CC)N=O,outcome,[1],inactive
same,outcome,[2],inactive
O=C1CCCO1,outcome,[3],inactive
same,outcome,[2],inactive
CCCCCCCCn1sccc1=O,outcome,[7],inactive
same,AC50,[8],52 µM (active)
same,outcome,[9],inactive
same,AC50,[10],74.4 µM (active)
same,outcome,[1],inactive
same,outcome,[2],inactive
CC(C)(O)c1cnn2c(-c3ccc(F)c(-c4c(F)cccc4C#N)c3)cnc2n1,outcome,[3],inactive
same,outcome,[4],inactive
same,outcome,[6],inactive
same,AC50,[1],0.789 µM (active)
same,outcome,[2],inactive
CC(C)(C)C(O)(CCc1ccc(Cl)cc1)Cn1cncn1 (stereo not drawn),AC50,[7],39.6 µM (active)
same,AC50,[8],33.4 µM (active)
same,outcome,[9],inactive
same,outcome,[10],inactive
same,AC50,[1],3.75 µM (active)
same,outcome,[2],inactive
CC(C)N(Cc1ccccc1)C(=O)C(C)(C)C,outcome,[3],inactive
same,outcome,[5],inactive
same,outcome,[6],inactive
same,AC50,[7],35.6 µM (active)
same,outcome,[8],inactive
same,outcome,[9],inactive
same,outcome,[10],inactive
same,outcome,[2],inactive
c1ccc(N=Nc2ccccc2)cc1,outcome,[1],inactive
same,outcome,[2],inactive
O=[N+]([O-])c1ccc(Oc2ccc(Cl)cc2Cl)cc1,AC50,[1],9.76 µM (active)
same,outcome,[2],inactive
C[C@]12C=CC3=C4CCC(=O)C=C4CC[C@H]3[C@@H]1CC[C@@H]2O,AC50,[4],0.00188 µM (active)
same,AC50,[6],0.00266 µM (active)
same,outcome,[7],inactive
same,outcome,[8],inactive
same,outcome,[9],inactive
same,outcome,[2],inactive
CC(C)COC(=O)c1ccccc1C(=O)OCC(C)C,AC50,[7],56.3 µM (active)
same,AC50,[8],50 µM (active)
same,outcome,[9],inactive
same,outcome,[10],inactive
same,AC50,[1],7.16 µM (active)
same,outcome,[2],inactive
Cc1ccc(N)c(N)c1,outcome,[1],inactive
same,outcome,[2],inactive
CNC(=O)Oc1cccc2c1OC(C)(C)C2,outcome,[3],inactive
same,outcome,[5],inactive
same,outcome,[2],inactive
c1ccc(NNc2ccccc2)cc1,outcome,[1],inactive
same,outcome,[2],inactive
[Cl-].[Cl-].[Hg+2],AC50,[7],36.7 µM (active)
same,AC50,[8],50 µM (active)
same,AC50,[9],50 µM (active)
same,AC50,[10],15.3 µM (active)
same,AC50,[1],31 µM (active)
same,outcome,[2],inactive
Nc1ccc(Cl)cc1N,outcome,[3],inactive
same,outcome,[4],inactive
same,outcome,[5],inactive
same,outcome,[6],inactive
same,outcome,[2],inactive
Cc1cc(N=Nc2ccccc2C)ccc1N,AC50,[3],26.1 µM (active)
same,AC50,[4],77.9 µM (active)
same,outcome,[5],inactive
same,AC50,[6],84.9 µM (active)
same,AC50,[7],25 µM (active)
same,AC50,[8],36.4 µM (active)
same,outcome,[9],inactive
same,outcome,[10],inactive
same,outcome,[1],inactive
same,outcome,[2],inactive
CCOC(=O)[C@]1(c2ccccc2)Oc2ccccc2[C@@H]1N,AC50,[7],43.2 µM (active)
same,AC50,[8],31.3 µM (active)
same,outcome,[9],inactive
same,outcome,[10],inactive
same,outcome,[2],inactive
COc1cc(C=O)cc2c1[C@H](COC(N)=O)[C@]1(OC(C)=O)ON2C[C@H]2[C@@H]1N2C(C)=O,outcome,[7],inactive
same,outcome,[8],inactive
same,outcome,[9],inactive
same,outcome,[2],inactive
Clc1ccc(C(c2ccc(Cl)cc2)C(Cl)(Cl)Cl)cc1,outcome,[1],inactive
same,outcome,[2],inactive
Nc1ccc(N=Nc2ccccc2)cc1,outcome,[7],inactive
same,outcome,[8],inactive
same,outcome,[9],inactive
same,outcome,[10],inactive
same,outcome,[2],inactive
CC(C)(OOC(C)(C)c1ccccc1)c1ccccc1,AC50,[3],38.5 µM (active)
same,outcome,[5],inactive
same,outcome,[6],inactive
same,outcome,[1],inactive
same,outcome,[2],inactive
CO[C@@H]1[C@H](OC(=O)NC(=O)CCl)CC[C@]2(CO2)[C@H]1[C@@]1(C)O[C@@H]1CC=C(C)C,outcome,[3],inactive
same,outcome,[4],inactive
same,outcome,[5],inactive
same,outcome,[6],inactive
same,outcome,[2],inactive
O=Cc1ccco1,outcome,[1],inactive
CCC(C)c1ccc(O)cc1 (stereo not drawn),AC50,[7],44.3 µM (active)
same,outcome,[8],inactive
same,outcome,[9],inactive
same,AC50,[1],20 µM (active)
same,outcome,[2],inactive
O=C(N[C@H](c1ccccc1)[C@@H]1CN2CCC1CC2)c1c(Cl)ccc(C(F)(F)F)c1Cl,AC50,[1],1.55 µM (active)
same,outcome,[2],inactive
CCC[CH2][Sn]([Cl])([CH2]CCC)[CH2]CCC,AC50,[7],4.86 µM (active)
same,AC50,[8],3.2 µM (active)
same,outcome,[9],inactive
same,AC50,[10],11.9 µM (active)
same,AC50,[1],40.3 nM (active) and 70.2 nM (active)
same,AC50,[2],11.8 µM (active)
Clc1ccc(C(c2ccc(Cl)cc2)C(Cl)Cl)cc1,AC50,[1],2.94 µM (active)
same,outcome,[2],inactive
ClC1=C(Cl)C2(Cl)C3C(Cl)C=CC3C1(Cl)C2(Cl)Cl (stereo not drawn),AC50,[1],7.53 µM (active)
same,outcome,[2],inactive
CCCCOC(=O)c1ccccc1C(=O)OCc1ccccc1,AC50,[1],3.11 µM (active)
same,outcome,[2],inactive
O=[N+]([O-])C(Br)(CO)CO,AC50,[3],31.8 µM (active)
same,outcome,[4],inactive
same,outcome,[5],inactive
same,outcome,[6],inactive
same,AC50,[1],33.9 µM (active)
same,outcome,[2],inactive

# Reference: PubChem BioAssay (EPA / NIEHS)
